PubChem BioAssay (NCI)
Several values for one entry are separate records, joined by “and”; a condition that tells them apart may be missing. Identical values can stand only once. Compounds without any hit were thinned out: in the full panel of roughly 79,000, 15% have a hit. Where a structure was tested more than once in an assay, its records may differ in their call. Activity calls are given as the source filed them. Cut-off read from the data, not from the text of the source: active = growth inhibition above about 70%; inactive = the rest.

Assay: NCI Yeast Anticancer Drug Screen. Data for the rad50 strain (AID 155);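 note: 0% = growth of vehicle-only cultures of the same strain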
Conditions: S. cerevisiae rad50 strain growth inhibition; at 50.0 µM; stronger effect = higher value
How it was run: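 Genetically altered yeast (DNA repair pathway); compound treatment; growth inhibition vs vehicle ctrl.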
With `C1CC[N-]CC1.CC(=N\O)/C(C)=N/O.CC(=N\O)/C(C)=N/O.[CH2-]c1ccccc1.[Co+2]` the growth inhibition was -3.75% (inactive).
For `C[Si](C)(C)C#CC#C[Si](C)(C)C.[Ni].[Ni].[Ni].[Ni].[c-]1[c-][c-][cH-][c-]1.[c-]1[c-][c-][cH-][c-]1.[c-]1[c-][c-][cH-][c-]1.[c-]1[c-][c-][cH-][c-]1`, the growth inhibition was 11.7% (inactive).
For `CC(NC1=NCCO1)c1ccccc1Cl` (stereo not given), the growth inhibition was -8.85% (inactive).
With `O=C(CN1CCCCC1)c1ccc(Br)cc1` the growth inhibition was 15.7% (inactive).
For `COC(=O)C1=C(N2CCCC2)C2c3ccccc3SC12C(=O)OC` (stereo not given), the growth inhibition was 20.1% (inactive).
For `CC(=O)O[C@H]1CCC2[C@@H]3CC[C@]4(C)CC(=O)C=C[C@]4(C)C3CC[C@@]21C` (stereo not given in full), the growth inhibition was 84.7% (active).
With `Nc1cc(C(=O)O)ccc1O.[Cl][Sn][Cl]` the growth inhibition was 2.2% (inactive).
With `Cc1ccc(NC2=NCCS2)cc1Cl` the growth inhibition was 3.05% (inactive).
In the case of `[N-]=[N+]=C1CNC(=O)NC1=O`, the growth inhibition is reported as 9.9% (inactive).
For `CN(C)C(=O)C1(c2ccccc2)CCNCC1`, the growth inhibition was 19.4% (inactive).
For `CC(=O)[O][Pb]([CH3])([CH3])[CH3]`, the growth inhibition was -28% (inactive).
In the case of `CN(Cc1cnc2nc(N)nc(N)c2n1)c1ccc(C(=O)NC(CCC(=O)NCC(P(=O)(O)O)P(=O)(O)O)C(=O)O)cc1` (stereo not given), the growth inhibition is reported as -12.6% (inactive).
For `O=C1NC(=O)C(CC(C(=O)C(=O)Nc2ccccc2Cl)C(=O)c2ccc3ccccc3c2)C(=O)N1` (stereo not given), the growth inhibition was -27.7% (inactive).
For `O=C1CCCC2C3CC(CN12)C1CCCCN1C3` (stereo not given), the growth inhibition was 9.85% (inactive) and 15.7% (inactive).
With `CCCCCCCCCCNP(=S)(NCCCCCCCCCC)c1ccccc1` the growth inhibition was 26.8% (inactive).
With `CC(C)(C)c1cc(O)ccc1O` the growth inhibition was 22.5% (inactive).
For `Cc1ccc(S(=O)(=O)F)cc1`, the growth inhibition was 10.4% (inactive).
In the case of `CC(O)C[As](=O)(O)c1ccccc1Cl` (stereo not given), the growth inhibition is reported as 2.85% (inactive).
With `CN1CCCC2(CCCc3ccccc32)C1` (stereo not given) the growth inhibition was 14.2% (inactive).
In the case of `SCc1c(Cl)c(Cl)c(Cl)c(Cl)c1Cl.[Hg]`, the growth inhibition is reported as -7.65% (inactive).
For `CC[C@@]1(O)C(=O)OCc2c1cc1n(c2=O)Cc2c-1nc1ccccc1c2C=Nc1ccc(N[C@@H]2c3cc4c(cc3[C@@H](c3cc(OC)c(O)c(OC)c3)[C@H]3C(=O)OC[C@@H]32)OCO4)cc1`, the growth inhibition was 49.7% (inactive) and 82.5% (active).
With `CCC1CN2CCC3(C(=O)Nc4ccccc43)C2CC1/C(=C/OC)C(=O)OC` (stereo not given) the growth inhibition was -1.8% (inactive).
For `N#CC1(c2ccccc2)CCCC1`, the growth inhibition was 5.7% (inactive).
For `CCCCCCCCCCCCCCC(O)C1CCC(C(O)CCC(O)CCCCCC(O)CC2=CC(C)OC2=O)O1` (stereo not given), the growth inhibition was -37.2% (inactive).
With `O=C1C=C2c3ccccc3CC(C(=O)O)C2CC1` (stereo not given) the growth inhibition was -20.5% (inactive).
For `CCOP(=S)(OCC)N(C)C(=O)Oc1cccc(C(C)C)c1`, the growth inhibition was 0.95% (inactive).
For `CCOC(OCC)c1ccccc1`, the growth inhibition was 7.95% (inactive).
For `CN1CCC2(CC1)c1ccccc1-c1ccccc12`, the growth inhibition was -7.7% (inactive).
For `COc1ccc2c(c1)-c1c(ccc(OC)c1OC(=O)C(=O)c1ccccc1)CC(Cl)N(C)CC2.[O]=[Cr](=[O])([OH])[OH]` (stereo not given), the growth inhibition was -18.3% (inactive).
With `NC(Cc1ccc(N(CCCl)Cc2ccccc2)cc1)C(=O)O` (stereo not given) the growth inhibition was 10.1% (inactive).
For `NC(=O)C(F)(F)Cl`, the growth inhibition was 12.8% (inactive).
With `COP(=O)(NC(=O)OC(C)C)OC` the growth inhibition was -37.1% (inactive).
In the case of `c1ccc(C[P+]2(c3ccccc3)CCCCC2)cc1`, the growth inhibition is reported as -12.7% (inactive).
With `CCS(=O)(=O)CCN1C(=O)CN=C(c2ccccc2F)c2cc(Cl)ccc21` the growth inhibition was 27.6% (inactive).
For `N/C(=N\N=C\c1ccccc1O)N[N+](=O)[O-]`, the growth inhibition was -17.5% (inactive).
In the case of `CCCCCCCCCCOC(=O)CC(C)=O.CCCCCCCCCCOC(=O)CC(C)=O.[Ni+2]`, the growth inhibition is reported as -37.5% (inactive).
In the case of `CCOP(=O)(CCC[N+](=O)[O-])OCC`, the growth inhibition is reported as -12.1% (inactive).
In the case of `COc1ccc2nc3cc(Cl)ccc3c(NCCCSCCCl)c2n1`, the growth inhibition is reported as 95.4% (active).
With `CN(C)CCC(C)(C#N)c1ccccc1` (stereo not given) the growth inhibition was 8.9% (inactive).
With `CC1CC2OC(=O)C(CN3CC3)C2CC2(C)C(O)CC(O)C12` (stereo not given) the growth inhibition was 32.2% (inactive).

Assay: NCI Yeast Anticancer Drug Screen. Data for the mec2-1 strain (AID 157)
Conditions: S. cerevisiae mec2-1 strain, at 50.0 µM, stronger effect = higher value
How it was run: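 Each compound was tested on mec2-1 yeast, a strain altered in DNA damage repair or cell cycle control. Growth inhibition is reported relative to vehicle.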
For `C1CC[N-]CC1.CC(=N\O)/C(C)=N/O.CC(=N\O)/C(C)=N/O.[CH2-]c1ccccc1.[Co+2]`, the growth inhibition was -0.9% (inactive).
In the case of `C[Si](C)(C)C#CC#C[Si](C)(C)C.[Ni].[Ni].[Ni].[Ni].[c-]1[c-][c-][cH-][c-]1.[c-]1[c-][c-][cH-][c-]1.[c-]1[c-][c-][cH-][c-]1.[c-]1[c-][c-][cH-][c-]1`, the growth inhibition is reported as 5.5% (inactive).
With `CC(NC1=NCCO1)c1ccccc1Cl` (stereo not given) the growth inhibition was -29% (inactive).
With `O=C(CN1CCCCC1)c1ccc(Br)cc1` the growth inhibition was 6.1% (inactive).
With `COC(=O)C1=C(N2CCCC2)C2c3ccccc3SC12C(=O)OC` (stereo not given) the growth inhibition was 10.8% (inactive).
For `CC(=O)O[C@H]1CCC2[C@@H]3CC[C@]4(C)CC(=O)C=C[C@]4(C)C3CC[C@@]21C` (stereo not given in full), the growth inhibition was 90.5% (active).
For `Nc1cc(C(=O)O)ccc1O.[Cl][Sn][Cl]`, the growth inhibition was -4.15% (inactive).
In the case of `Cc1ccc(NC2=NCCS2)cc1Cl`, the growth inhibition is reported as 7.15% (inactive).
With `[N-]=[N+]=C1CNC(=O)NC1=O` the growth inhibition was -19.6% (inactive).
In the case of `CN(C)C(=O)C1(c2ccccc2)CCNCC1`, the growth inhibition is reported as -1.7% (inactive).
In the case of `CC(=O)[O][Pb]([CH3])([CH3])[CH3]`, the growth inhibition is reported as -35.9% (inactive).
With `CN(Cc1cnc2nc(N)nc(N)c2n1)c1ccc(C(=O)NC(CCC(=O)NCC(P(=O)(O)O)P(=O)(O)O)C(=O)O)cc1` (stereo not given) the growth inhibition was -28.2% (inactive).
For `O=C1NC(=O)C(CC(C(=O)C(=O)Nc2ccccc2Cl)C(=O)c2ccc3ccccc3c2)C(=O)N1` (stereo not given), the growth inhibition was 7.8% (inactive).
With `O=C1CCCC2C3CC(CN12)C1CCCCN1C3` (stereo not given) the growth inhibition was -18.3% (inactive) and -13.9% (inactive).
With `CCCCCCCCCCNP(=S)(NCCCCCCCCCC)c1ccccc1` the growth inhibition was 4.7% (inactive).
With `CC(C)(C)c1cc(O)ccc1O` the growth inhibition was -1.55% (inactive).
In the case of `Cc1ccc(S(=O)(=O)F)cc1`, the growth inhibition is reported as -8.7% (inactive).
In the case of `CC(O)C[As](=O)(O)c1ccccc1Cl` (stereo not given), the growth inhibition is reported as 25.5% (inactive).
For `CN1CCCC2(CCCc3ccccc32)C1` (stereo not given), the growth inhibition was -33.1% (inactive).
With `SCc1c(Cl)c(Cl)c(Cl)c(Cl)c1Cl.[Hg]` the growth inhibition was -24.9% (inactive).
With `CC[C@@]1(O)C(=O)OCc2c1cc1n(c2=O)Cc2c-1nc1ccccc1c2C=Nc1ccc(N[C@@H]2c3cc4c(cc3[C@@H](c3cc(OC)c(O)c(OC)c3)[C@H]3C(=O)OC[C@@H]32)OCO4)cc1` the growth inhibition was 71.6% (active) and 76.7% (active).
For `CCC1CN2CCC3(C(=O)Nc4ccccc43)C2CC1/C(=C/OC)C(=O)OC` (stereo not given), the growth inhibition was -12.3% (inactive).
With `N#CC1(c2ccccc2)CCCC1` the growth inhibition was 8.25% (inactive).
In the case of `CCCCCCCCCCCCCCC(O)C1CCC(C(O)CCC(O)CCCCCC(O)CC2=CC(C)OC2=O)O1` (stereo not given), the growth inhibition is reported as -33.1% (inactive).
With `O=C1C=C2c3ccccc3CC(C(=O)O)C2CC1` (stereo not given) the growth inhibition was -14.2% (inactive).
In the case of `CCOP(=S)(OCC)N(C)C(=O)Oc1cccc(C(C)C)c1`, the growth inhibition is reported as -1.05% (inactive).
In the case of `CCOC(OCC)c1ccccc1`, the growth inhibition is reported as -5% (inactive).
In the case of `CN1CCC2(CC1)c1ccccc1-c1ccccc12`, the growth inhibition is reported as -20.6% (inactive).
With `COc1ccc2c(c1)-c1c(ccc(OC)c1OC(=O)C(=O)c1ccccc1)CC(Cl)N(C)CC2.[O]=[Cr](=[O])([OH])[OH]` (stereo not given) the growth inhibition was -0.55% (inactive).
With `NC(Cc1ccc(N(CCCl)Cc2ccccc2)cc1)C(=O)O` (stereo not given) the growth inhibition was -13.2% (inactive).
For `NC(=O)C(F)(F)Cl`, the growth inhibition was 7.1% (inactive).
In the case of `COP(=O)(NC(=O)OC(C)C)OC`, the growth inhibition is reported as -21.2% (inactive).
In the case of `c1ccc(C[P+]2(c3ccccc3)CCCCC2)cc1`, the growth inhibition is reported as -1.05% (inactive).
With `CCS(=O)(=O)CCN1C(=O)CN=C(c2ccccc2F)c2cc(Cl)ccc21` the growth inhibition was 6% (inactive).
In the case of `N/C(=N\N=C\c1ccccc1O)N[N+](=O)[O-]`, the growth inhibition is reported as -22.9% (inactive).
For `CCCCCCCCCCOC(=O)CC(C)=O.CCCCCCCCCCOC(=O)CC(C)=O.[Ni+2]`, the growth inhibition was -9.3% (inactive).
In the case of `CCOP(=O)(CCC[N+](=O)[O-])OCC`, the growth inhibition is reported as -11.9% (inactive).
In the case of `COc1ccc2nc3cc(Cl)ccc3c(NCCCSCCCl)c2n1`, the growth inhibition is reported as 80% (active).
In the case of `CN(C)CCC(C)(C#N)c1ccccc1` (stereo not given), the growth inhibition is reported as 5.7% (inactive).
For `CC1CC2OC(=O)C(CN3CC3)C2CC2(C)C(O)CC(O)C12` (stereo not given), the growth inhibition was 30.3% (inactive).
